From PubChem BioAssay AID1345083 (National Center for Advancing Translational Sciences (NCATS), 2018) come the findings set out here.

Out of some 94,000 compounds screened, about 6,200 (6.6%) were called active. Entries that show only a call come without a potency. Not shown: some 31% with an inconclusive outcome. Calls follow the shape of the dose curve; as a rule, active = well fitted inhibition curve with a large enough effect; inconclusive = small, poorly fitted or top-dose-only effect; inactive = flat fitted curve, though single readings scatter. The full list was thinned out, with actives kept by preference.
Potency is read from the fitted curve at half-maximal effect.

A short description of the experiment: Cytotoxic Profiling in HEK 293 Cell Line of Diverse Libraries Using Quantitative High-Throughput Screening. Also: nearly all actives have a fitted effect of over 60% in size. The following applies: HEK 293 viability, ATP luminescence (CellTiter-Glo), 48-72 h; series mostly up to 115 µM. An outline of the steps:
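Cells seeded first (HEK 293, 250 cells/well), then compound added by pintool. Incubation ran 48 or 72 hr at 37 degree Celsius. CellTiter-Glo was added and luminescence imaged after 10 min at room temperature.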
For orientation: Cellular ATP, detected with luciferase, serves as a proxy for viable cell number.
For `CC(C)NC(=O)NC[C@H]1C[C@@H]2CCN1C[C@@H]2CN1CCCC1`, the Potency result is “inactive”. The same measure for `CCNC(=O)N1CC2CN(C(C)C)CC(C1)O2`: “inactive”.

On to `COCC1CN(Cc2ccsc2)CC12CCNCC2` (configuration not stated), for which the Potency result is “inactive”. The same measure for `COc1ccc(CC(=O)N2C[C@@H]3CC[C@H](C2)N(CC2CCC2)C3)c(OC)c1`: “inactive”. The same measure for `CNC1CCOCC1`: “inactive”; for `Cc1ccc(C(=O)NC[C@H]2C[C@@H]3CCN2C[C@@H]3c2cc(-c3ccco3)nc(C)n2)cc1`: 79.4 µM (active); for `CCCCOC(=O)N1C[C@H](C(=O)OCC)[C@H]2c3ccccc3N(C)C(=O)[C@]21C`: “inactive”. To `Nc1cccc(-c2cn(C[C@H]3CC4CCN3C[C@@H]4C(=O)NCc3ccc(F)cc3)nn2)c1` (some centres not stated) belongs “inactive”; to `COCC(=O)NC[C@H]1C[C@@H]2CCN1C[C@@H]2CN1CCN(C)CC1`, “inactive”; to `COc1cccc(C(=O)N2CCC3(CC2)NCc2ccccc2-n2ccnc23)c1`, “inactive”. As for `COc1ccc(-c2cc([C@H]3CN4CC[C@H]3C[C@@H]4CNC(=O)c3ccccc3)n(C)n2)cc1OC`, the Potency result is “inactive”. As to `FC(F)(F)CN1C2CCC1CN(c1cccc(Cl)n1)C2`, the Potency result was “inactive”. On to `C=C[C@H]1CN2CC[C@H]1C[C@@H]2CNC(=O)c1ccc(C(F)(F)F)cc1`, for which the Potency entry is “inactive”. To `Cn1nc(-c2cccs2)cc1[C@H]1CN2CC[C@H]1C[C@@H]2CNC(=O)Nc1ccccc1` belongs 112 µM (active). `CN1C[C@H]2CN(Cc3cnn(C)c3)CCN2C1=O`: the Potency result was “inactive”. To `O=C(Nc1ccc2n(c1=O)C[C@H]1C[C@@H]2CN(C(=O)c2ccccn2)C1)c1ccc(F)cc1` belongs “inactive”. To `C[S+](=O)([O-])N1CCC2(CC1)CC(c1cccnc1)=NO2` belongs “inactive”; to `CN(C)C(=O)[C@H]1CN2CCC1C[C@@H]2Cn1cc(-c2ccc(-c3ccccc3)cc2)nn1` (some centres not stated), “inactive”; to `COc1ccc(C(=O)NC[C@H]2C[C@@H]3CCN2C[C@@H]3c2cc(-c3ccccc3)nn2C)cc1`, 89.1 µM (active). To `Cc1nc(-c2ccccc2)cc([C@H]2CN3CC[C@H]2C[C@@H]3CNC2CCOCC2)n1` belongs 31.6 µM (active); to `O=C([C@H]1CN2CCC1C[C@@H]2Cn1cc(-c2ccccc2)nn1)N1CCOCC1` (some centres not stated), “inactive”; to `CC(=O)Nc1ccc(-c2ccc3n(c2=O)C[C@H]2C[C@@H]3CN(C3CCN(C)CC3)C2)cc1`, “inactive”. With `C#CCN1C(=O)[C@@H]2[C@H](c3ccccc31)[C@@H](C(=O)OCC)[C@@H](c1ccccc1)N2C(=O)COC`, the Potency is 44.7 µM (active). Turning to `O=C([C@H]1CN2CCC1C[C@@H]2Cn1cc(CCO)nn1)N1CCCC1` (some centres not stated), the Potency result was “inactive”. Regarding `CCCSc1ncc(CN2CC[C@H]3CNC[C@H]32)cn1`, the Potency result was “inactive”. Consider `COc1ccccc1-c1ccc(N2CC3CC(C2)c2cccc(=O)n2C3)nn1` (configuration not stated), for which the Potency entry was “inactive”. The same measure for `Cc1ccc([C@@H]2CN(Cc3ncc[nH]3)[C@@H]3C4CCN(CC4)[C@@H]32)cc1`: “inactive”; for `O=C(Nc1ccc(Cl)cc1)N1C[C@@H]2C[C@H](C1)c1c(-c3ccccc3F)ccc(=O)n1C2`: “inactive”; for `COc1ccccc1-c1cc([C@H]2CN3CC[C@H]2C[C@@H]3CNC(C)=O)n(C)n1`: “inactive”.

Regarding `O=C(NC[C@H]1C[C@@H]2CCN1C[C@@H]2CN1CCN(c2ncccn2)CC1)c1ccc(C(F)(F)F)cc1`, the Potency entry is “inactive”.

For the compound `Cn1nc(-c2ccc(F)cc2)cc1[C@H]1CN2CC[C@H]1C[C@@H]2CNCc1ccccn1`, the Potency was 63.1 µM (active). `O=C(Nc1ccccc1)[C@H]1CN2CCC1C[C@@H]2Cn1cc(CO)nn1` (some centres not stated): the Potency entry was “inactive”. Turning to `COc1ccccc1-c1cc([C@H]2CN3CC[C@H]2C[C@@H]3CNC(=O)c2ccco2)nc(C)n1`, the Potency result is “inactive”. The same measure for `O=S1(=O)NCC2(CCN(Cc3ccc(Cl)s3)C2)Oc2ncccc21` (configuration not stated): “inactive”; for `COc1ccccc1-c1cc([C@H]2CN3CC[C@H]2C[C@@H]3CNC(=O)c2ccco2)n(C)n1`: “inactive”.

As for `CC(C)N1C[C@@H]2OCC(=O)N(Cc3cccnc3)[C@@H]2C1`, the Potency result was “inactive”. For `COc1ccc(-c2cc([C@H]3CN4CC[C@H]3C[C@@H]4CNC(=O)C3CC3)n(C)n2)cc1OC`, the Potency entry is “inactive”. To `Cn1nc(-c2cccs2)cc1[C@H]1CN2CC[C@H]1C[C@@H]2CNC(=O)CCCC(=O)O` belongs “inactive”; to `CCCCc1cn(C[C@H]2C[C@@H]3CCN2C[C@@H]3C(=O)NCCNC(C)=O)nn1`, “inactive”; to `Cc1ccccc1-c1ccc2n(c1=O)C[C@H]1C[C@@H]2CN(C(=O)CSCC(=O)O)C1`, “inactive”. Take `CC1=NOC2(CCN(Cc3c[nH]c4ccccc34)CC2)C1`: the Potency entry was “inactive”. On to `CN(C)[C@@H]1CN(C(=O)Cc2ccc(F)cc2)C[C@H]1CO`, for which the Potency result is “inactive”. Turning to `Cc1nc(-c2ccc(C(F)(F)F)cc2)cc([C@H]2CN3CC[C@H]2C[C@@H]3CNC(=O)c2ccco2)n1`, the Potency is 20 µM (active). Regarding `Cc1nc(-c2ccccc2)cc([C@H]2CN3CC[C@H]2C[C@@H]3CNC2CCN(C)CC2)n1`, the Potency was 28.2 µM (active).

On to `CC(=O)NCCNC(=O)[C@H]1CN2CCC1C[C@@H]2Cn1cc(-c2ccc(C(C)(C)C)cc2)nn1` (some centres not stated), for which the Potency entry was “inactive”.

For the compound `Cn1cccc1CN1CCC2(COc3ccncc3[S+](=O)([O-])N2)C1` (configuration not stated), the Potency result was “inactive”.

For the compound `O=C(COc1ccccc1)N1C[C@@H]2C[C@H](C1)c1c(-c3ccccc3F)ccc(=O)n1C2`, the Potency result was “inactive”.
